The nature of test [1]: BSK_LPS_SRB: Viability Assessment in the BioMAP Diversity Plus: LPS Assay (AID 2283079).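 Note: total protein by sulforhodamine B absorbance as a cytotoxicity measure; measured one day after compound addition; fitted in both directions against DMSO so loss or gain of signal counts.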 To be noted: primary human HUVEC with PBMC. The procedure, abridged:
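Co-culture of human umbilical vein endothelial cells and PBMC, read 24 h after dosing. Total protein by 0.1% SRB staining after 10% TCA fixation, absorbance at 560 nm; bidirectional fit against DMSO.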

Read-out in test [2]: Interleukin-1 alpha (IL1a), IL1A (gene 3552)
As to the kind of experiment: BSK_LPS_IL1a: BioMAP Diversity Plus: LPS Assay for Interleukin-1 alpha (IL1a) Biomarker Activity (AID 2283080). To be noted: primary human HUVEC with PBMC; actives raise or lower the signal. The procedure, abridged: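 Human umbilical vein endothelial cells co-cultured with PBMC and stimulated with LPS; IL-1a measured by ELISA 24 h after dosing. Bidirectional fitting against DMSO; cytotoxicity checked by SRB staining in parallel cultures.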

Read-out in test [3]: Monocyte Chemoattractant Protein-1 (MCP1), CCL2 (gene 6347)
As to the kind of experiment: BSK_LPS_MCP1: BioMAP Diversity Plus: LPS Assay for Monocyte Chemoattractant Protein-1 (MCP1) Biomarker Activity (AID 2283081).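 For AC50: secreted MCP-1 protein quantified by ELISA in culture supernatant.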 As to conditions: primary human HUVEC with PBMC; actives raise or lower the signal. Summed up:
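Human umbilical vein endothelial cells co-cultured with PBMC, LPS-stimulated; secreted MCP-1 measured by ELISA 24 h after compound addition. Bidirectional curve fitting against DMSO baseline; SRB total-protein staining in parallel cultures for cytotoxicity.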

Test [4] is described as follows: BSK_LPS_PGE2: BioMAP Diversity Plus: LPS Assay for Prostaglandin E2 (PGE2) Biomarker Activity (AID 2283082). As to conditions: primary human HUVEC with PBMC; actives raise or lower the signal. Summed up: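 HUVEC plus human PBMC co-culture stimulated with LPS; secreted PGE2 quantified by ELISA 24 h after chemical dosing. Activity fitted bidirectionally against DMSO baseline; parallel SRB staining (0.1% SRB after 10% TCA fixation, 560 nm) flags overt cytotoxicity.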

Read-out in test [5]: Macrophage colony-stimulating factor (MCSF), CSF1 (gene 1435)
In words: BSK_LPS_MCSF: BioMAP Diversity Plus: LPS Assay for Macrophage colony-stimulating factor (MCSF) Biomarker Activity (AID 2283083). As to conditions: primary human HUVEC with PBMC; actives raise or lower the signal. Summed up:
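HUVEC–PBMC co-culture, M-CSF measured by ELISA 24 h after chemical dosing. Fitted in both directions relative to DMSO as negative control; overt cytotoxicity assessed by SRB total-protein staining in parallel cultures.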

Read-out in test [6]: Tissue Factor, F3 (gene 2152)
In words: BSK_LPS_TissueFactor: BioMAP Diversity Plus: LPS Assay for Tissue Factor Biomarker Activity (AID 2283084). To be noted: primary human HUVEC with PBMC; actives raise or lower the signal. Summed up:
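Human umbilical vein endothelial cells co-cultured with PBMC were dosed with compound. Cell-surface CD142 was measured by ELISA 24 h later. Activity was fitted bidirectionally against DMSO, with SRB total-protein staining in parallel cultures for cytotoxicity.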

Read-out in test [7]: Tumor necrosis factor (Homo sapiens) (UniProt P01375)
In words: BSK_LPS_TNFa: BioMAP Diversity Plus: LPS Assay for Tumour Necrosis Factor alpha (TNFa) Biomarker Activity (AID 2283085).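 For AC50: TNFa protein level quantified by ELISA in the co-culture.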 As to conditions: primary human HUVEC with PBMC; actives raise or lower the signal. The procedure, abridged:
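Human umbilical vein endothelial cells co-cultured with PBMC and stimulated with LPS. TNFa was measured by ELISA 24 h after chemical dosing, fitted bidirectionally relative to DMSO.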

Read-out in test [8]: Vascular cell adhesion molecule 1 (VCAM1), VCAM1 (gene 7412)
As to the kind of experiment: BSK_LPS_VCAM1: BioMAP Diversity Plus: LPS Assay for Vascular cell adhesion molecule 1 (VCAM1) Biomarker Activity (AID 2283086). As to conditions: primary human HUVEC with PBMC; actives raise or lower the signal. Summed up:
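Human umbilical vein endothelial cells co-cultured with PBMC and stimulated with LPS; VCAM-1 measured by ELISA 24 h after dosing. Bidirectional curve fitting against DMSO baseline; cytotoxicity tracked in parallel by SRB total-protein staining.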

Read-out in test [9]: CD38, CD38 (gene 952)
As to the kind of experiment: BSK_SAg_CD38: BioMAP Diversity Plus: SAg Assay for CD38 Biomarker Activity (AID 2283087). To be noted: primary human HUVEC with PBMC; actives raise or lower the signal. The procedure, abridged:
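Human HUVEC plus PBMC co-culture stimulated with superantigen; CD38 measured by ELISA 24 h after chemical dosing. Fluorescence read-out, bidirectional fit against DMSO; cytotoxicity tracked in parallel by SRB and Alamar Blue.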

Read-out in test [10]: CD40, CD40 (gene 958)
As to the kind of experiment: BSK_SAg_CD40: BioMAP Diversity Plus: SAg Assay for CD40 Biomarker Activity (AID 2283088). As to conditions: primary human HUVEC with PBMC; actives raise or lower the signal. Summed up: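 HUVEC plus PBMC co-culture, superantigen-activated, with CD40 read by ELISA 24 h after dosing. Curves fitted in both directions against DMSO. Overt cytotoxicity checked by parallel SRB total-protein staining.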

Where “and” joins values, the source holds several entries; their conditions need not be identical. Equal entries are not always repeated. Some structures have more than one record in an assay (separate samples or runs), and their calls can disagree. Calls of active or inactive are those of the source. Rule for the calls: active = hit-call score of the fitted dose curve at least 0.9, where 1 is the maximum; inactive = score below 0.9.

Chain of Tumor necrosis factor (Homo sapiens) (P01375 whole entry, looked up): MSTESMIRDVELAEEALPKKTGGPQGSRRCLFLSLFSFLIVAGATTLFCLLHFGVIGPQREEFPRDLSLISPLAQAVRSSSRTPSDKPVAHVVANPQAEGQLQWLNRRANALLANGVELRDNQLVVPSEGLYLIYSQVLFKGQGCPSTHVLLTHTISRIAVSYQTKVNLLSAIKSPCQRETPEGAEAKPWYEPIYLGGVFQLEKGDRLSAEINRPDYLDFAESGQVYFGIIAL

Take `COC(=O)C(C)Oc1ccc(Oc2ccc(Cl)cc2Cl)cc1` (stereo not given): the outcome in test [1], in test [2], in test [3], in test [5], in test [6] and in [7] was inactive. Moreover, the result in [8], in test [9] and in test [10] was inactive. Also, the AC50 – broadly, the midpoint of the concentration-response curve, whichever way the signal moves – in [3] was 28.9 µM (active); in [4] it was 11.4 µM (active) and 12 µM (active) and 23.5 µM (active); in test [9], 10.9 µM (active); in test [10] it was 13.6 µM (active).

As for `CCON=C(CC)C1=C(O)CC(c2c(C)cc(C)cc2C)CC1=O` (stereo not given), the result in [1], in test [2], in [3], in [5], in test [6] and in test [7] was inactive. For the same molecule, the result in test [8], in test [9] and in test [10] was inactive. In addition, in test [4], the half-maximal activity concentration (AC50) is 20 µM (active).

Consider `C=CCC1=C(C)[C@@H](OC(=O)[C@@H]2[C@@H](C=C(C)C)C2(C)C)CC1=O`, for which the AC50 in test [1] was 36.2 µM (active); in test [2], 32.3 µM (active); in test [3], 32.1 µM (active); in [4] it was 4.92 µM (active); in test [5], 26.9 µM (active); in test [7] it was 36.5 µM (active). For the same molecule, the AC50 in test [8] was 29.2 µM (active); in test [9], 33.1 µM (active); in [10], 38.7 µM (active). In [6], the result was inactive.

`COc1nc(NC(C)C)nc(NC(C)C)n1`: the outcome in test [1], in test [2], in test [3], in [4], in test [5] and in test [6] was inactive. The outcome in [8], in [9] and in test [10] was inactive. In test [7], the AC50 is 9.63 µM (active).

In the case of `C=CCC1=C(C)C(OC(=O)C2C(C=C(C)C)C2(C)C)CC1=O` (stereo not given), the AC50 in [1] was 33.1 µM (active) [middle of 4 runs]; in test [2], 34.3 µM (active) [middle of 4 runs]; in test [3], 35.7 µM (active) [middle of 4 runs]; in [4], 33.7 µM (active) and 5.54 µM (active); in test [5], 24.4 µM (active) [middle of 4 runs]; in test [6], 33.8 µM (active) and 31.9 µM (active). Besides, the AC50 was 34.3 µM (active) [middle of 4 runs] in test [7]; 31 µM (active) [middle of 4 runs] in [8]; 30.5 µM (active) and 34.3 µM (active) and 31.6 µM (active) in test [9]; 31.7 µM (active) [middle of 4 runs] in [10]. Besides, the result in test [4] and in [6] was inactive.

Regarding `CCc1nn(C)c(C(=O)NCc2ccc(C(C)(C)C)cc2)c1Cl`, the half-maximal activity concentration (AC50) in test [1] was 30 µM (active); in test [2], 33 µM (active); in test [3], 29.4 µM (active); in test [4], 3.97 µM (active); in test [5] it was 13.4 µM (active); in test [6] it was 20 µM (active). The half-maximal activity concentration (AC50) in test [7] is 20.8 µM (active); in test [8], 19.4 µM (active); in [9], 15.8 µM (active); in test [10], 7.68 µM (active).

Turning to `COC(=O)c1ccccc1C(=O)OC`, the outcome in test [1], in test [2], in test [3], in [4], in test [5] and in [6] was inactive. Besides, the result in [7], in test [8], in test [9] and in test [10] was inactive.

Consider `Cc1c(F)c(F)c(COC(=O)C2C(/C=C(\Cl)C(F)(F)F)C2(C)C)c(F)c1F` (stereo not given), for which the outcome in [1], in test [3], in [4], in test [6] and in test [7] was inactive. In addition, the half-maximal activity concentration (AC50) was 0.3 µM (active) in test [2]; 12.7 µM (active) in test [5]; 12 µM (active) in test [8]; 9.52 µM (active) in [9]; 32.5 µM (active) in [10].

`N#Cc1cc(Br)c(O)c(Br)c1`: the AC50 in [1] was 3.97 µM (active); in test [2], 20 µM (active); in [5], 4.08 µM (active); in test [9] it was 31.2 µM (active); in test [10], 20 µM (active). The result in [3], in [4], in [6], in test [7] and in test [8] was inactive.

In the case of `COC(=O)N(OC)c1ccccc1COc1ccn(-c2ccc(Cl)cc2)n1`, the half-maximal activity concentration (AC50) in test [1] was 10.1 µM (active); in [3] it was 9.04 µM (active); in test [4], 0.215 µM (active); in test [5] it was 14.1 µM (active); in test [7], 9.8 µM (active); in test [8] it was 13 µM (active). For the same molecule, the AC50 in test [9] is 5.43 µM (active); in [10] it was 15 µM (active). For the same molecule, the result in test [2] and in test [6] was inactive.

On to `COc1ccc(C(c2ccc(OC)cc2)C(Cl)(Cl)Cl)cc1`, for which the half-maximal activity concentration (AC50) in test [1] was 20 µM (active); in test [2], 32.5 µM (active); in test [3] it was 29.7 µM (active); in [5], 20 µM (active); in test [7], 12.2 µM (active); in test [8], 20 µM (active). Also, the half-maximal activity concentration (AC50) in [9] was 14.9 µM (active); in test [10], 15.3 µM (active). In addition, the outcome in test [4] and in [6] was inactive.

Regarding `CC(Oc1ccc(Cl)cc1Cl)C(=O)O` (stereo not given), the result in test [1], in test [2], in test [3], in test [4], in [5] and in test [6] was inactive. The outcome in test [7], in test [8], in test [9] and in test [10] was inactive.

Regarding `COP(=S)(OC)Oc1nc(Cl)c(Cl)cc1Cl`, the result in test [1], in [5], in test [9] and in [10] was inactive. Further, the AC50 in test [2] is 27 µM (active); in [3], 30.4 µM (active); in test [4] it was 26.7 µM (active); in [6], 25.3 µM (active); in test [7] it was 27.8 µM (active); in test [8], 26.4 µM (active).

Source of the values: PubChem BioAssay (EPA / NIEHS).
